# RPL19A TOR yeast – modulators of TOR pathway RPL19A-GFP in S. cerevisiae | AID 2025 | S. cerevisiae RPL19A-GFP strain, flow cytometry, 3 h; active compounds read low | hit rate 0.3% among 330,000 | percent response vs DMSO, % at 10 µM;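 active = percent response vs DMSO below 50%; inconclusive = fewer than 70 events counted for the yeast strain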;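 also: median channel GFP fluorescence of the barcoded RPL19A-GFP strain; lower means less RPL19A-GFP as with rapamycin TOR inhibition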
# AGP1-GFP MLPCN – alters AGP1-GFP fluorescence in TOR pathway yeast screen; AID 2066; hit rate 0.02% among 320,000; GFP response vs DMSO, % at 10 µM; S. cerevisiae AGP1-GFP multiplex flow cytometry, 3 h; GFP as percent of DMSO wells;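 active = GFP response relative to DMSO above a set limit, near screen average plus 3 SD, cut at about 150% in these data; inconclusive = fewer than 70 cells counted for the yeast strain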;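 also: median GFP channel fluorescence of the gated AGP1 strain per well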
# LAP4-GFP MLPCN – yeast TOR pathway LAP4-GFP modulation; S. cerevisiae LAP4-GFP multiplex, flow cytometry GFP, 3 h; median GFP as percent of DMSO wells; GFP response vs DMSO, % at 10 µM; hit rate 0.34% among 320,000;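 active = GFP response vs DMSO above a set limit, about the screen mean plus 3 SD, cut at about 150% in these data; inconclusive = under 70 cell events counted for the yeast strain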
# MEP2 TOR yeast – modulators of TOR pathway MEP2-GFP in S. cerevisiae. hit rate 0.51% among 330,000. GFP response vs DMSO, % at 10 µM. S. cerevisiae MEP2-GFP strain, flow cytometry GFP, 3 h; 100% = DMSO control level;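 active = GFP response versus DMSO above a set limit, roughly screen mean plus 3 SD, cut at about 180% in these data; inconclusive = fewer than 70 cells counted for a yeast strain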;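 also: median GFP fluorescence of the barcode-gated MEP2-GFP cells per well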
# CIT2 TOR yeast – yeast TOR pathway CIT2-GFP modulation. S. cerevisiae CIT2-GFP strain, flow cytometry, 3 h; 100 means same as DMSO wells. GFP response vs DMSO, % at 10 µM. hit rate 0.065% among 320,000. AID 2029;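 active = GFP response relative to DMSO above a set limit, near the screen mean plus 3 SD, cut at about 150% in these data; inconclusive = Fewer than 70 cells measured for a yeast strain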;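 also: ratio of well median GFP fluorescence to mean of DMSO wells on the plate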
# LAP4 cherry2 – reconfirmed LAP4-GFP TOR pathway modulator in yeast | GFP response vs DMSO, % at 10 µM | shares compounds with LAP4-GFP MLPCN | S. cerevisiae LAP4-GFP strain, flow cytometry GFP, 3 h | hit rate 20% among 590;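 active = GFP signal as percent of the solvent control above about 150%, meaning raised reporter expression, limit read from the data; inconclusive = fewer than 70 cells counted in the well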
# MEP2 cherry2 – second confirmation of modulators of TOR reporter MEP2-GFP in yeast. hit rate 10% among 590. shares compounds with LAP4-GFP MLPCN. GFP response vs DMSO, % at 10 µM. S. cerevisiae MEP2-GFP strain, flow cytometry GFP, 3 h;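 active = GFP signal above 150% of the solvent control wells, that is a rise of more than half; inconclusive = fewer than 70 yeast cells counted in the well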;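 also: median channel GFP fluorescence of all gated yeast cells per well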
# RPL19A GFP CP2 – yeast RPL19A-GFP TOR reporter modulation, second cherry pick | shares compounds with LAP4-GFP MLPCN | S. cerevisiae RPL19A-GFP strain, flow cytometry GFP, 3 h; active compounds read low; 100% means same as DMSO wells | GFP response vs DMSO, % at 10 µM | hit rate 3% among 590;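 active = under 65% GFP response relative to DMSO; inconclusive = yeast strain with under 70 measured events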;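 also: median GFP channel fluorescence per well over the all cells gate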
# CIT2-GFP pick2 – reconfirmed modulator of CIT2-GFP TOR reporter in yeast. shares compounds with LAP4-GFP MLPCN. hit rate 8% among 590. S. cerevisiae CIT2-GFP strain, flow cytometry GFP, 3 h; DMSO control wells read 100%. GFP response vs DMSO, % at 10 µM;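 active = GFP response vs DMSO above about 150%, limit read from the data; inconclusive = fewer than 70 events counted for a yeast strain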;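 also: median green fluorescence per well over all gated yeast cells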
# AGP1-GFP pick2 – second confirmation of modulators of TOR reporter AGP1-GFP in yeast. 590 tested, under 10 active. shares compounds with LAP4-GFP MLPCN. percent response vs DMSO, % at 10 µM. S. cerevisiae AGP1-GFP strain, flow cytometry GFP, 3 h;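 active = over 150 percent of DMSO response; inconclusive = yeast strain measured with under 70 events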;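 also: median GFP channel fluorescence over all cells without mother daughter split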
# s288c autofluor – yeast s288c autofluorescence artifact, counter-screen | shares compounds with LAP4-GFP MLPCN | 610 tested, under 10 active | S. cerevisiae s288c, 520 nm autofluorescence, flow cytometry, 3 h; active compounds read high; zero means same as solvent-only cells | AID 2757 | fluorescence change (kMESF span) at 33 µM;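 active = fluorescence span over the dose series, or activity score, above about 33, limit read from the data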
# Yeast autofl DR – counter-screen for autofluorescence of TOR hits in yeast s288c; 110 tested, under 10 active; S. cerevisiae s288c parental, compound autofluorescence, flow cytometry, 3 h; shares compounds with LAP4-GFP MLPCN; fluorescence change (span) at 33 µM;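 active = fluorescence change span, or the activity score built from it, above 25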
# TORC1 bypass gr – stops wildtype yeast growth while TORC1 bypass cells still grow; shares compounds with LAP4-GFP MLPCN; S. cerevisiae BY4741 spot growth rating, 48-72 h; active compounds read low; growth rating (0-3) at 30 µM; 120 tested, under 10 active;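 active = growth rating at most 1 for wild type yeast while the TORC1 bypass strain still grows fully, rated 3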
# Hits are given with their value; . = inactive; ? = inconclusive; / = no result given. Most compounds without a hit are left out; they make up all but 0.93% or so of the library.
SMILES,RPL19A TOR yeast,AGP1-GFP MLPCN,LAP4-GFP MLPCN,MEP2 TOR yeast,CIT2 TOR yeast,LAP4 cherry2,MEP2 cherry2,RPL19A GFP CP2,CIT2-GFP pick2,AGP1-GFP pick2,s288c autofluor,others
CCc1ccc(/C=C/C(=O)c2cc(Br)ccc(=O)c2O)cc1,.,.,.,.,.,156,.,.,.,.,.,
COc1ccc(-c2nc(SC(C)C(=O)NCC3CCCO3)n[nH]2)cc1 (stereo unspecified),.,.,.,.,.,/,/,/,/,/,/,
Oc1c(Br)cc(Br)cc1C=Nc1ccc2c(c1)OCCO2,.,.,.,.,.,/,/,/,/,/,/,
O=C(O)c1ccccc1SC1CC(=O)N(c2ccc3c(c2)OCO3)C1=O (stereo unspecified),.,.,151.3,.,.,/,/,/,/,/,.,
COc1ccc(C(=O)/C=C2/C(=O)Nc3ccccc32)c(OC)c1,.,.,.,.,.,/,/,/,/,/,.,
CCCCCNC(=O)Cn1c(=O)c2c(ncn2CC(C)C)n(Cc2ccccc2)c1=O,.,.,.,.,.,/,/,/,/,/,/,
O=c1oc(-c2ccco2)nc2ccccc12,.,.,.,.,.,/,/,/,/,/,/,
COc1ccc(NC(=O)N2C3CCCC2CC(NC(=O)c2ccccc2)C3)cc1 (stereo unspecified),.,.,.,.,.,/,/,/,/,/,/,
CNc1c(-n2cc(C(=O)OC)c(C(=O)OC)c2C(=O)OC)c(=O)n(C)c(=O)n1C,.,.,.,.,.,/,/,/,/,/,/,
CCOC(=O)C1=C(C)N(c2ccc(C)cc2)C(=O)/C1=C\c1ccc(O)c(OC)c1,.,.,.,.,.,/,/,/,/,/,/,
O=C(OCC#CCSc1nnc(-c2cccc3ccccc23)o1)c1cnc[nH]1,.,.,.,.,.,/,/,/,/,/,/,
C#CCOCCOCCOCCNc1nc(N2CCN(C(=O)CCCCCCCCCCNC(=O)Cn3cc(CCCCCN)nn3)CC2)nc(N2CCN(C(=O)CCCCCCCCCCNC(=O)[C@H]([C@@H](C)CC)n3cc(CCCCN=C(N)N)nn3)CC2)n1,.,.,151,.,.,.,.,.,.,.,/,
CC(=O)NC(=S)NNC(=O)CCc1ccccc1,.,.,.,.,.,/,/,/,/,/,/,
Cc1cc(C)c(S(=O)(=O)N2CCC(C(=O)NCc3ccc(Cl)cc3Cl)CC2)c(C)c1,.,.,151,.,.,152,.,.,.,.,.,
O=C(NC(=S)NNC(=O)c1cnccn1)c1ccc(Cl)cc1,.,.,181.0,.,.,/,/,/,/,/,.,
O=C(CN1C(=O)NC2(CCCCC2)C1=O)NCCc1ccccc1,.,.,.,.,.,/,/,/,/,/,/,
CC1CCCCN1C(=O)C(=O)c1cn(CC(=O)N2CCCC2)c2ccccc12 (stereo unspecified),.,.,.,.,.,/,/,/,/,/,/,
CC(=O)n1cc(C(C[N+](=O)[O-])SCCN)c2ccccc21 (stereo unspecified),.,.,226.5,.,.,183.4,164.2,.,.,.,.,
Cc1cccc(C(=O)NNC(=S)NC(=O)c2ccccc2)c1,.,.,154.6,.,.,/,/,/,/,/,.,

# High-throughput results from PubChem BioAssay.
